High-throughput results deposited in PubChem by The Scripps Research Institute Molecular Screening Center.
GalR3 antagonist – antagonists of human GalR3; AID 651719; inhibition, % at 3 µM; 360,000 tested, 0.44% active; HEK293 GalR3-CNG cAMP membrane potential fluorescence; galR3 body fused to GalR1 C-terminus;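 active = inhibition above the screen-wide average plus 3 SD, cut at about 13% in these data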;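 note: forskolin and galanin both at EC90 stimulate the cells; cAMP rise reported by CNG channel membrane potential dye signal; 0% = forskolin plus galanin with DMSO and 100% = forskolin alone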
NCOA3 inh – human NCOA3 inhibition; HEK293 GAL4-SRC3 luciferase reporter, luminescence; AID 588352; inhibition, % at 3.6 µM; 360,000 tested, 0.17% active; Q9Y6Q9;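 active = inhibition above a per-campaign cutoff, the mean of all compounds plus 3 SD, cut at about 60% in these data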;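 note: 0% = DMSO-treated cells and 100% = gossypol-treated cells at 36 µM; higher means less SRC3-driven luciferase light from the GAL4 reporter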
SRC1 inh – inhibits human SRC1 coactivator. Q15788. HEK293 GAL4-SRC1 luciferase reporter, luminescence. inhibition, % at 3.6 µM. 360,000 tested, 0.12% active. AID 588354;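 active = inhibition above the campaign mean plus 3 SD, with each screening campaign given its own cutoff, cut at about 60% in these data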;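 note: 0% = DMSO treated cells and 100% = gossypol at 36 µM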
COUP-TFII inh – inhibitors of human COUP-TFII (NR2F2); P24468; inhibition, % at 8.6 µM; 370,000 tested, 0.7% active; HEK293T NGFI-A luciferase reporter, luminescence; AID 686940;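 active = inhibition above a per-plate cutoff, mean inhibition of test wells between control levels plus 3 SD, cut at about 38% in these data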;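 note: cells cotransfected with COUP-TFII expression vector driving the NGFI-A reporter; 0% = median of COUP-TF2 test wells and 100% = reporter-only cells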
Target sequence (P24468 whole entry, looked up): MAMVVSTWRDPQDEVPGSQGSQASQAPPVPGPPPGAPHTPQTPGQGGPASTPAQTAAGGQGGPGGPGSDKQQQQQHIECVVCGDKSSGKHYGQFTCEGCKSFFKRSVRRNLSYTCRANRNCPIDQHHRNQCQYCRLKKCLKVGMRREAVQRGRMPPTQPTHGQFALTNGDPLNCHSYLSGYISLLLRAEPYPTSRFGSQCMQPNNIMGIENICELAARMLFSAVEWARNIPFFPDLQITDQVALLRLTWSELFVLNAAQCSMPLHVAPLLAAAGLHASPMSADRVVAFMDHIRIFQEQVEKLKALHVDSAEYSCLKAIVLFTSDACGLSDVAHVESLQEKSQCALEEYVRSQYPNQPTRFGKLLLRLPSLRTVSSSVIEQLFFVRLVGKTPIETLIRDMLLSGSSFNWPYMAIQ
NCOA2 inhibitor – inhibits human steroid receptor coactivator 2 | inhibition, % at 9 µM | AID 651957 | HEK293 GAL4-SRC2 luciferase reporter, luminescence | 370,000 tested, 0.17% active;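 active = inhibition above the mean inhibition of all tested compounds plus 3 SD, set per campaign, cut at about 52% in these data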;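 note: 0% = DMSO treated cells and 100% = cells given Gossypol at 36 µM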
LRH-1 inv ag – NR5A2 inverse agonism in reporter assay; O00482; HEK293T StAR-luciferase reporter, LRH-1 transfected, 24 h; inhibition, % at 3.6 µM; 360,000 tested, 0.13% active;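 active = inhibition above the mean inhibition of all tested compounds plus 3 SD, cut at about 73% in these data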;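 note: 0% = DMSO wells and 100% = reporter-only cells lacking LRH-1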
The depositor's hits bear a star; x = not tested or not shown. Sampled rows, rich in hits. Any-hit rate of the full collection: about 1.1%.

SMILES	GalR3 antagonist	NCOA3 inh	SRC1 inh	COUP-TFII inh	NCOA2 inhibitor	LRH-1 inv ag
COc1cccc2c1C(=O)c1c(O)c3c(c(O)c1C2=O)C[C@@](O)(C(=O)CO)C[C@@H]3O[C@H]1C[C@H](N)[C@@H](O)[C@H](C)O1	x	-1.8	-33.5	x	x	89.4*
CCOC(=O)c1cc2c(C)n(-c3ccc(OCC)cc3)c(C)c2ccc1=O	-3.3	-5.2	-15.9	-2.5	12.8	-8.3
COc1ccc(S(=O)(=O)Nc2ccc(N3CCOCC3)cc2)cc1	-8.6	10.8	17.8	-4.8	13.5	9.8
O=C(NC1CC1c1ccccc1)N1CCC(c2nc3ccc(Cl)cc3[nH]2)CC1 (stereo unspecified)	x	x	x	2.8	11.9	x
CC(=NNC(=S)N1CCN(C2CCCCCC2)CC1)c1ccccn1	-7.0	68.8*	72.8*	31.9	27.3	64.5
CCOC(=O)c1ccc(N=Cc2cnc(N)nc2N)cc1	-6.4	1.7	-1.6	0.5	-7.7	87.8*
C=CCN(CC#CC(=C)C)Cc1ccc(OC)cc1OC	x	x	x	-11.2	15.7	x
Cc1ccccc1CN1CC2=C(CCN(Cc3ccccc3)C2=O)N2CCN=C12	-5.4	62.0*	48.5	37.0	2.5	85.1*
COc1ccc(-c2c(C)nc3c(-c4ccc(F)cc4)cnn3c2N)cc1	0.9	-60.6	-54.0	-42.4	-30.8	-31.4
Cc1cc(O)c2c(c1O)C(=O)[C@]13C(=C2O)C(=O)[C@@H]2[C@@H](O)[C@H]1[C@@H]1[C@H](O)[C@H]3C(=O)C3=C(O)c4c(O)cc(C)c(O)c4C(=O)[C@]312	x	74.7*	71.7*	x	x	96.2*
COc1cccc(N(C(=O)CCl)C(C(=O)NCCc2ccccc2)c2cccs2)c1 (stereo unspecified)	-4.6	68.1*	27.9	7.3	61.4*	25.6
O=C(O)C1CCCN1c1nc(-c2ccc(Cl)c(Cl)c2)cc(C(F)(F)F)n1 (stereo unspecified)	-2.5	72.4*	53.4	26.0	-15.5	91.9*
C=C(C)COc1ccc(-c2[nH]ncc2-c2ccc(OC)cc2)c(O)c1	-5.9	33.3	17.4	30.2	26.7	8.8
O=C(c1ccc(F)cc1F)N(Cc1ccccn1)CC1CCCO1 (stereo unspecified)	x	x	x	5.2	0.4	x
Cc1ccc(S(=O)(=O)/C(=C/Cl)NC(=O)c2ccccc2)cc1	-4.6	51.9	14.8	30.3	61.0*	49.4
C[C@@H]1COc2cc(N3CCCCC3)ccc2S(=O)(=O)N1	2.5	x	x	-8.5	0.3	x
CCN(CC)c1ccc(/C=N/Nc2nc(C)cc(=O)[nH]2)c(O)c1	-5.9	84.0*	80.9*	-2.4	46.0	32.5
CCc1nc2ccccc2c(C(=O)OCC(=O)Nc2ccc(S(=O)(=O)N3CCOCC3)cc2)c1C	-1.7	-0.8	15.4	14.2	4.4	14.4
O=C(Nc1ccccc1)c1cc(C2CCCN(C(=O)C3CC3)C2)on1 (stereo unspecified)	-5.6	12.0	12.8	15.8	-52.4	-0.1
COC(=O)[C@]12C[C@H](CC(=O)NCc3cccs3)C(=O)N(Cc3ccco3)C1=C[C@H](C(C)C)O[C@@H]2C1CC1	x	x	x	11.8	1.1	x
COc1ccc(-c2cn[nH]c2-c2ccc(O)cc2O)cc1	2.9	48.0	55.0	18.8	53.9*	9.2
COc1ccc2cc3cc(C(=O)NCCc4ccc(OC)c(OC)c4)oc3nc2c1	-7.4	29.3	36.7	53.8*	-2.3	2.5
Cc1nnc(C)n1N=Cc1ccc(Cl)c([N+](=O)[O-])c1	x	x	x	-18.9	7.0	x
O=C(NC1CCCCN(Cc2ccc(Cl)cc2)C1=O)c1cccc(F)c1 (stereo unspecified)	x	x	x	0.6	27.4	x
CCN(C)c1nc(C)nc2c1nnn2Cc1ccccc1	x	x	x	12.0	-12.5	x
SMILES	GalR3 antagonist	NCOA3 inh	SRC1 inh	COUP-TFII inh	NCOA2 inhibitor	LRH-1 inv ag
CCCC(=O)NC(c1ccccc1OC)c1ccc2cccnc2c1O (stereo unspecified)	x	53.2	39.0	x	x	80.0*
CCN(CC)c1ccc(C(NC(=O)C(C)C)c2ccc3cccnc3c2O)cc1 (stereo unspecified)	-4.0	49.6	43.0	-22.8	32.4	95.6*
COc1cccc(CN(C)C(=O)c2cccc(S(=O)(=O)N3CCN(Cc4ccccc4)CC3)c2)c1OC	-3.4	18.8	-16.0	18.3	-1.4	8.9
OCC1OC(n2cnc3c(NCc4ccccc4O)ncnc32)C(O)C1O (stereo unspecified)	-8.0	61.7*	35.3	-21.3	-60.4	89.7*
CC(=NNC(=S)N1CC2CCC(CC2)C1)c1cnccn1	-4.2	77.8*	76.6*	-0.9	-28.5	7.7
CCOc1c(Br)cc(CNc2ccc3c(c2)OCCO3)cc1OC	-1.4	56.4	34.6	-5.8	39.8	54.7
CC(C)CNc1ncnc2c1ncn2[C@H]1CN(Cc2ccncc2)C[C@@H](CO)O1	-5.5	0.9	6.3	10.8	-4.0	-2.8
CN(Cc1cnc2nc(N)nc(N)c2n1)c1ccc(C(=O)NC(CCC(=O)O)C(=O)O)cc1 (stereo unspecified)	1.2	83.2*	78.3*	-5.5	4.4	79.3*
COc1ccc(N(C(=O)CCl)C(C(=O)NCCc2ccccc2)c2cccs2)cc1Cl (stereo unspecified)	-5.8	76.3*	2.7	25.9	47.8	39.6
COc1ccccc1C(=O)Nc1nc(-c2ccc(S(=O)(=O)N3CCOCC3)cc2)cs1	94.0*	88.5*	85.2*	71.6*	74.5*	81.7*
COC(=O)[C@]12C=CCN1[C@@H](c1ccc(OC)c(OC)c1)c1c(c3ccccc3n1S(=O)(=O)c1ccc(C)cc1)C2	x	x	x	12.5	2.0	x
CC(=NNC(=S)Nc1cccc(C)c1)c1ccccn1	2.1	72.2*	72.9*	33.8	32.3	86.0*
Cc1noc(C)c1COC(=O)c1ccc(F)c(S(=O)(=O)N2CCCCC2)c1	0.1	3.1	7.2	15.2	-26.9	-3.7
O=C(CSc1nnc(-c2cccnc2)n1Cc1ccco1)Nc1ccc(F)cc1Cl	x	x	x	-2.3	23.3	x
O=C(O)CCCCCCCCCCC1CCC(O)C1O (stereo unspecified)	-1.9	19.5	6.5	40.8*	40.3	4.7
OC[C@@H]1CN(Cc2ccc(-c3ccccc3)cc2)C[C@H](n2cnc3c(NCc4ccco4)ncnc32)O1	-4.9	16.2	15.6	52.1*	22.3	54.2
CCCOc1ccccc1Cn1c(=O)oc2ccc(C)cc21	-0.9	-11.9	-20.1	16.6	12.6	-8.3
Cc1occc1-c1n[nH]c(=S)n1C	13.1*	14.4	-26.5	-0.3	-26.2	1.3
COc1cc(C(=O)/C=C/c2cccnc2)c([N+](=O)[O-])cc1OC	8.0	56.5	39.7	27.6	60.6*	50.8
O=c1c2ccccc2n(Cc2ccno2)n1[C@@H](Cc1ccccc1)Cn1cc(C2CCCC2)nn1	x	x	x	-12.5	11.0	x
C[n+]1c(-c2ccccc2)cc2c(=Cc3ccccc3)c3ccccc3n21	-5.2	62.4*	26.7	31.1	2.0	57.6
COc1ccccc1-c1nnc(Sc2nc([N+](=O)[O-])nn2C)o1	-3.6	73.2*	64.3*	12.1	64.6*	75.3*
